# Measured values: PubChem BioAssay
# A number with no mark means an inactive call. The source made the active and inactive calls.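 Rule for the calls, unless noted: active = mean inhibition above 46.68%, the untreated control wells mean plus 3 SD; inactive = the rest.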
# Tests used:
# [1] = target: Nuclear receptor coactivator 1 (Homo sapiens) (UniProt Q15788); experiment: SRC1 coactivator transcriptional activity inhibitors, confirmation, cell-based, luminescence, quadruplicate (AID 588820); conditions: HEK293 GAL4-SRC1 luciferase reporter, at 3.6 µM, active compounds read high;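 note: 0% = DMSO wells and 100% = gossypol 36 µM treated wells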
# [2] = VP16 transactivation inhibitors, counter-screen for SRC1 inhibitor project, cell-based, luminescence, high throughput (AID 588824; in the data active = inhibition above about 25%); conditions: cell-based VP16 transactivation luciferase luminescence; at 3.6 µM; active compounds read high
# Sequence of Nuclear receptor coactivator 1 (Homo sapiens) (Q15788 whole entry, looked up, the tested form may be a part): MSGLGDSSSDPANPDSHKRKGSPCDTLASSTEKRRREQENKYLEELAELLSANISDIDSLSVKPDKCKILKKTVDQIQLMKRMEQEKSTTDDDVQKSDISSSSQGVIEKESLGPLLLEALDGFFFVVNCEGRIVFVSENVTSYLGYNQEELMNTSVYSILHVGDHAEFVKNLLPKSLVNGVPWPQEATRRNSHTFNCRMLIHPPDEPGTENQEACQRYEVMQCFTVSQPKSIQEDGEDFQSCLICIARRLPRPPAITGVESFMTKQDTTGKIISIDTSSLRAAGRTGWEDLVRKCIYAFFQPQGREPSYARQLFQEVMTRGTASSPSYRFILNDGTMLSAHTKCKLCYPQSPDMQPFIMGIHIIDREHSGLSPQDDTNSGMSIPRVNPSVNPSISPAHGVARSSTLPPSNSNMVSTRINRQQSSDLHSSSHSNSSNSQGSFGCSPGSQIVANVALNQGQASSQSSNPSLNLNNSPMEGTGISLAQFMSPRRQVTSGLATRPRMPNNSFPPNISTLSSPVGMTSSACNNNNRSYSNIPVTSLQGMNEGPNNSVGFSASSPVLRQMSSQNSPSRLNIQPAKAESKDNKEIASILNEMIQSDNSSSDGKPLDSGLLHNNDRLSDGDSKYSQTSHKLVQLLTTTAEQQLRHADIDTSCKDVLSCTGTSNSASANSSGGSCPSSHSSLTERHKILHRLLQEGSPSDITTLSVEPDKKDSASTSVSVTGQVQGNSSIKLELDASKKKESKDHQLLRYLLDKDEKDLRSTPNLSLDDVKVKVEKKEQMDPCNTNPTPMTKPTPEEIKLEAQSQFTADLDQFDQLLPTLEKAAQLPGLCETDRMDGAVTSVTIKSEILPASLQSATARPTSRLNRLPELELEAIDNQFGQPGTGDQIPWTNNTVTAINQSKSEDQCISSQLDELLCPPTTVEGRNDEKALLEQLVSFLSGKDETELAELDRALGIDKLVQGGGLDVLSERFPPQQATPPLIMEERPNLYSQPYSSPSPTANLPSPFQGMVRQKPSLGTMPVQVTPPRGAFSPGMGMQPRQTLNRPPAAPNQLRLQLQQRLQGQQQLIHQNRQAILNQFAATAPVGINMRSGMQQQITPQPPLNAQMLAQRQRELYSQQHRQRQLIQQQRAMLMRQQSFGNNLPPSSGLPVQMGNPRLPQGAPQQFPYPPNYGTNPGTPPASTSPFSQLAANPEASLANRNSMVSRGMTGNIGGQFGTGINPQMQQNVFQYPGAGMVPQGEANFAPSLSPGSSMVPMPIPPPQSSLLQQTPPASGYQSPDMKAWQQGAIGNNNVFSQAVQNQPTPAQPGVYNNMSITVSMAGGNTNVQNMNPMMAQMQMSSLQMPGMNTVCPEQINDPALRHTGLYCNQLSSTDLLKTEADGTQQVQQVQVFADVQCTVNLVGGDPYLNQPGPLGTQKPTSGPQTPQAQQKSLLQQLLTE
Compound,inhibition [1] [%],inhibition [2]
C=CCc1cccc(/C=N/NC(=O)C(C)Nc2ccc(C)cc2)c1O (stereo unspecified),6.49,8.01%
CCOc1ccc(NC(=S)N2CCC(NC(=O)c3ccco3)CC2)cc1,-7.01,-4.78%
CCCCN(C(=O)/C=C/c1ccccc1)C1CCS(=O)(=O)C1 (stereo unspecified),-6.12,-4.11%
O=C(c1ccccc1)C1CCN(C(=O)c2cccs2)CC1,-10,-0.27%
Cc1ccccc1COc1cccc(/C=N/NC(=O)c2nnn(-c3nonc3N)c2C)c1,7.5,18.5%
COc1ccc(Cc2nnc(SCC(=O)Nc3ccc(C)c(Cl)c3)[nH]c2=O)cc1,6.82,7.22%
COc1ccc(C(=O)c2c(C)c3ccccc3n2CC(O)CNC(C)C)cc1 (stereo unspecified),-15.4,-0.38%
O=C1NC[C@H](c2ccccc2)OC(=O)[C@@H](Cc2ccc(F)cc2)C/C=C\C[C@H]1CC(=O)N(CCO)Cc1ccccc1,-35,-0.29%
CC(=O)/C(=C/c1ccccc1)C(=O)Nc1ccccc1C,5.97,23.8%
COC(=O)c1ccc(/C=N\NC(=O)CC(=O)NCCc2ccccc2)cc1,-1.47,-15.5%
Cc1cc(C)c(Nc2cc(S(=O)(=O)O)c(N)c3c2C(=O)c2ccccc2C3=O)c(C)c1,9.3,8.52%
CCOC(=O)C1CCN(S(=O)(=O)c2ccc3c(c2)CC(C)N3C(=O)C2CC2)CC1 (stereo unspecified),-22.1,3.71%
NC(=O)c1ccc(N2CCN(S(=O)(=O)c3ccccc3)CC2)c([N+](=O)[O-])c1,-20.8,31.9% (active)
Cn1c2ccccc2c(=O)c2ccc(C#CC3(O)CCCCC3)cc21,-132,-43.1%
CCC(C)c1ccc(S(=O)(=O)Nc2cccnc2)cc1 (stereo unspecified),-9.79,-4.32%
Cc1ccc(C(C(=O)NCc2ccccc2)N(Cc2cccs2)C(=O)c2ccc3c(c2)OCCO3)cc1 (stereo unspecified),-21.8,-1.97%
C=C1C(=O)O[C@@H]2[C@H]1CC[C@H](C)[C@]1(O)CCC(=O)[C@@]21C,-18,11.1%
CCOc1ccc(CCNC(=O)COC(=O)c2cc(OC)c(OC)cc2[N+](=O)[O-])cc1OCC,-11.8,-2.67%
CCc1ccc(CNC(=O)C2CCCN(S(=O)(=O)N(CC)c3ccccc3)C2)cc1 (stereo unspecified),-39.2,-3.99%
COc1ccc(-c2n[nH]c(=S)n2-c2ccc(C)cc2)cc1,-68.5,-40%
COc1cc2cc[n+](Cc3ccc([N+](=O)[O-])cc3)cc2cc1OC,-2.4,-3.17%
CCOC(=O)N1CCC(N(CCN(C)C)C(=S)Nc2ccccc2OCC)CC1,-21.5,4.03%
CCOc1ccc(-c2[nH]ncc2-c2ccc(Cl)cc2)c(O)c1,-8.3,3.27%

Compound,inhibition [1] [%],inhibition [2]
O=C(Nc1ccncc1)c1ccccc1[N+](=O)[O-],33.6,19%
COc1cccc(/C=N/NC(=O)CNC(=O)C2COc3ccccc3O2)c1O (stereo unspecified),21.7,8.91%
CCC1(c2ccccc2)NC(=O)N(CC(=O)Nc2ccccc2C(=O)NC2CCCC2)C1=O (stereo unspecified),-5.15,-0.59%
COc1cccc(C(C(=O)NC2CCCC2)N(C(=O)c2ccco2)c2ccc(C(C)=O)cc2)c1OC (stereo unspecified),-0.53,-9.34%
COc1ccc(OC)c(/C=C2\NC(=O)NC2=O)c1,29.5,15.5%
c1ccc(-n2cnc3cc(NCc4cccs4)ccc32)cc1,-69.4,-44.1%
O=C(COC(=O)COc1ccccc1)NCCc1ccccc1,-16.7,-1.43%
CCN1CCN(S(=O)(=O)c2cc(OCC(=O)NC3CCCCC3)c(C)cc2Cl)CC1,-7.06,31.1% (active)
Cc1nn(-c2ccccc2)c(N2CCCC2)c1/C=N/NC(=S)Nc1ccc(F)cc1,3.12,0.35%
Cc1c(C(=O)NN)nn(-c2ccc(Cl)cc2)c(=O)c1C#N,-10.1,5.25%
O=C(Nc1ccc(F)cc1F)c1c(C(F)(F)F)ccnc1Oc1cccc(C(F)(F)F)c1,-2.06,-3.8%
COc1ccc(OC)c(S(=O)(=O)N2CCN(c3ccccc3)CC2)c1,-2.63,-1.07%
Nc1nc(N)c2c(ccc3nccc32)[nH]1,-7.68,24.9%
CCOC(=O)N1CCN(CC(=O)Nc2ccc(F)c(F)c2)CC1,-18.7,-4%
CCN(Cc1ccncc1)C(=O)CC1C(=O)NCCN1Cc1ccc(F)c(F)c1 (stereo unspecified),30.1,17%
Cc1ccc(N2C(N)=C(C#N)C3(C(=O)N(C)c4ccccc43)C3=C2CC(C)(C)CC3=O)cc1Cl (stereo unspecified),3.57,14.7%
Cc1cccc(C(=O)OCC(=O)NNC(=O)c2cccs2)c1O,-18.5,-2.62%
NC(=O)c1nsc(C(=O)N(c2ccccc2F)C(C(=O)NCc2ccc(F)cc2)c2ccc(O)cc2)c1N (stereo unspecified),-23.1,-2.03%
O=C(COC(=O)c1c(Cl)cccc1Cl)Nc1cc(Cl)ccc1Oc1ccccc1,-14.1,4.43%
CCOC(=O)N1CCC(Nc2ncnc3c2cnn3-c2ccc(C)cc2C)CC1,-5.68,29% (active)
COc1ccc(C(=O)NNC(=O)C(=O)Nc2ccc(C)c(Cl)c2)cc1,5.87,-0.11%
COc1cc(C(=O)OCC(=O)NC(N)=O)cc(CN2C(=O)c3ccccc3C2=O)c1OC,-10.9,-8.55%
CCOc1ccc(CCN2C(=S)N([C@@H](CC(C)C)CN3CCC[C@@H]3CN3C(=S)NC[C@@H]3CC(C)C)C[C@@H]2CC(C)C)cc1,3.98,5.15%

Compound,inhibition [1] [%],inhibition [2]
Cc1cc(C)nc(/N=C(\N)Nc2ccc(CC(=O)OC(C)C)cc2)n1,-11.9,16.6%
O=C(Nc1ccc(S(=O)(=O)N2CCCCC2)cc1)C1CCN(C(=O)c2ccc(F)cc2)CC1,7.57,-1.11%
COc1cc(NC(=O)c2cccc3c(-c4cnn(C)c4)coc23)cc(OC)c1OC,-26.3,-0.35%
CSc1nc(N)nc2c1ncn2CC(=O)N1CCN(Cc2c(C)cc(C)cc2C)CC1,-3.22,34.5% (active)
O=C(COC(=O)C1CCN(c2ccc(C(F)(F)F)cn2)CC1)NCc1cccc(Cl)c1,1.02,-3.36%
O=C(Nc1ccncc1)c1ccc(Cl)c(S(=O)(=O)N2CCc3ccccc32)c1,-6.49,36.8% (active)
CC(=O)c1cccc(NC(=O)c2ccc(CN3CCc4ccccc4C3)cc2)c1,-1.99,9.39%
COc1ccccc1NS(=O)(=O)c1cc(NC(=O)C(C)(C)C)ccc1N1CCOCC1,-45.2,-32.5%
COc1ccc(OC)c(C2=NS(=O)(=O)N(C)C(C(=O)Nc3ccc(F)cc3F)=C2)c1,-0.3,4.07%
NC(CO)C(=O)NNCc1ccc(O)c(O)c1O (stereo unspecified),-18.8,-2.94%
CC(C)(C)c1cc(C(=O)C[n+]2ccc(C(=O)NCCCO)cc2)cc(C(C)(C)C)c1O,-6.91,-12.9%
CCOC(=O)N1CCc2c(sc(NC(=O)CN3CCOCC3)c2C(=O)Nc2ccccc2)C1,-17.7,-5.16%
COc1cc(-c2cnc3c(NC(C)=O)cc(-c4ccc(N5CCN(C)CC5)cc4)cn23)cc(OC)c1OC,-17.8,-18.2%
COc1cc2c(cc1OC)CN(C(=O)c1cc(S(=O)(=O)N3CCOCC3)ccc1C)CC2,1.45,7.41%
Cn1c(/C=N/NC(=O)c2ccccc2Br)nc2ccccc21,4.29,15.7%
COc1ccc(CNC(=O)C(c2ccc(C)cc2)N(Cc2cccs2)C(=O)c2ccc3c(c2)OCCO3)cc1 (stereo unspecified),-13.9,-1.62%
COc1cccc(/C=N/NC(=O)CSc2ccccc2C)c1O,-0.52,6.05%
CCCCCCn1nc(C(=O)OCC(=O)c2c(N)n(C)c(=O)n(C)c2=O)c2ccccc2c1=O,-6.84,-3.36%
CC[C@H](C)[C@H](NC(N)=O)C(=O)NCCc1ccc(OC)c(OC)c1,-11,-10.9%
COc1ccc(Nc2nc(-c3cccs3)nc3ccccc23)cc1S(=O)(=O)N1CCOCC1,-30.8,-9.26%
NS(=O)(=O)c1ccc(N=Nc2c(O)ccc3ccccc23)cc1,7.96,4.7%
O=C1CC(N2CCN(Cc3ccccc3)CC2)C(=O)N1 (stereo unspecified),-10.4,-10.1%
